Experimental data: PubChem BioAssay (NCI)
About 83,000 compounds went through this panel and 20% of them were active in at least one assay; those are over-represented in the sample as a whole.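 Results are percent growth after 48 hours of single-concentration exposure. 100 means growth as in untreated cells, lower positive values show inhibition; negative values down to -100 show cell death.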 A number with no mark means an inactive call. Calls of active or inactive are those of the source. The calls were made as follows: active = growth percent below 10; inactive = the rest.

What follows are compounds tested on HCT-15 colon (assay: NCI-60 one-dose screen, 48 h (100 = growth as untreated, 0 = no growth, -100 = all killed)). Details: 10 µM unless noted.

| Structure (SMILES) | growth |
| --- | --- |
| CC(C)(C)N1CCC1CN (stereo unspecified) | 126% |
| C=C1C(=O)O[C@H]2[C@H]1CC/C(COC(=O)c1cc3cc(OC)ccc3[nH]1)=C\CC[C@@]1(C)O[C@@H]21 | -43.5% (active) |
| CC[C@]1(O)C[C@@H]2CN(CCc3c([nH]c4ccccc34)[C@@](C(=O)OC)(c3cc4c(cc3OC)N(C)[C@H]3[C@@](O)(C(N)=O)[C@H](O)[C@]5(CC)[C@@H]6C[C@@H]6CN6CC[C@]43[C@@H]65)C2)C1 | 11.9% |
| Cc1nn(-c2ccc(F)cc2)c2ncnc(Nc3ccc(NC(=O)Nc4ccc(Cl)c(C(F)(F)F)c4)cc3)c12 | 11.2% |
| O=C(N/N=C/c1ccccc1O)c1ccccc1Nc1ccnc(C(F)(F)F)c1 | 24.6% |
| CC(=O)O[C@H]1[C@@H]2OC(=O)C(CSc3ccccc3)[C@@H]2C[C@H]2O[C@]2(C)CC/C=C(\C)CCC[C@@H]1C (stereo partly specified) | 12.8% |
| C#CCOc1ccc2ncnc(N3CCC(NC(=O)CCl)CC3)c2c1 | 67.7% [8.25 µM] |
| CCC(=O)c1ccc(Cl)s1 | 105% |
| O=C1CC[C@H](c2ccc(O)c3c2C(=O)[C@@H]2O[C@@H]2C3=O)c2cccc(O)c21 | 42.5% |
| COc1ccc(S(=O)(=O)N2CC3(COC3)C2)cc1NC(=O)c1[nH]c(C)c2c1CCCCC2=O | 70.1% |
| O=C1/C(=C/c2ccc3c(c2)OCO3)SC(=S)N1CCc1ccc(O)cc1 | 93% |
| Oc1ccccc1-c1nnc(CNc2ccc(Cl)cc2)o1 | 20.7% |
| Cc1ccc(OC(=O)c2ccc(Cl)cc2)cc1 | 102% |
| O=C(CCCCC(=O)N/N=C\c1ccccc1O)N/N=C\c1ccccc1O | 21% |
| Cc1ccc(NC(=O)/C=C/c2ccccc2)c(C(N)=O)c1 | 33.6% |
| CN1CCN(CCCOc2cccc3nc(Nc4ccc(Cl)c(F)c4)ccc23)CC1 | -48.3% (active) |
| NC1=C(Cl)C(=O)c2ccc(S(N)(=O)=O)cc2C1=O | -58.2% (active) |
| O=C1c2cc3c(cc2-c2c1c1ccc(Cl)cc1c(=O)n2CCCN1CCOCC1)OCO3 | 80.9% |
| O=C1C=CC(=O)N1c1ccc2c(c1)Cc1cc(F)ccc1-2 | 97.1% |

| Structure (SMILES) | growth |
| --- | --- |
| FC(F)(F)c1nc2c(NCc3ccc(-c4ccccc4)cc3)cccc2[nH]1 | 68.4% |
| OC(c1cc2cc(Cl)c(Cl)cc2c2cc(C(F)(F)F)ccc12)C1CCCCN1 (stereo unspecified) | -60.7% (active) |
| Brc1ccc(-c2csc(Nc3ccccn3)n2)cc1 | 138% |
| O=C(Cc1ccccc1Nc1c(Cl)cccc1Cl)NN1C(=O)/C(=C/c2ccc(Br)cc2)SC1=S | 104% |
| COc1ccc(C2CC(c3ccc(Cl)cc3)=NN2/C=C2\SC(=S)N(NC(=O)Cc3ccccc3Nc3c(Cl)cccc3Cl)C2=O)cc1 (stereo unspecified) | 68.7% |
| CCOC(=O)c1csc(NC(=O)COc2cccc(/C=C3\CSc4ccccc4C3=O)c2)n1 | 89% |
| Cn1cc(-c2nonc2-c2c[nH]c3ccccc23)c2cccnc21 | 23.5% |
| COc1cc(/C=C/c2cc(/C=C/c3ccc(O)c(OC)c3)n(-c3c(C)cccc3C)c(=O)n2)ccc1O | 8.19% (active) |
| COc1cccc(C2=NN3C(C2)c2cc(Br)cc(OC)c2OC32CCN(Cc3ccccc3)CC2)c1 (stereo unspecified) | 101% |
| CC(C)(C)c1cc(C(C)(C)C)cc(S(=O)(=O)Nc2cc3ccccc3cc2C(=O)NCCN)c1 | 38.8% |
| O=C(N(c1ccccc1)c1ccccc1)n1ccc2nc(Cl)nc(Cl)c21 | 45.1% |
| Cc1[nH]c(-c2cc(N)ccc2Cl)c2c1C(=O)CCCC2 | 17.7% |
| NC(=O)c1cc(Cl)ccc1NC(=O)/C=C/c1ccccc1 | 27.3% |
| Cn1ncc2c(=O)nc3c(-c4ccccc4)n[nH]n3c21 | 104% |
| Cn1cc(C(=O)c2nc(-c3c[nH]c4ccc(Br)cc34)no2)c2cc(F)ccc21 | 92.1% |
| Cc1[nH]c(-c2ccc3cc[nH]c3c2)c2c1C(=O)CCCC2 | 30.6% |
| O=C1/C(=C(/c2ccccc2)N2CCOCC2)Cc2ccccc21 | -25.9% (active) |
| Cn1c(NCCc2ccc(O)c(O)c2)nc2c1c(=O)n(Cc1ccc(Cl)c(Cl)c1)c(=O)n2C | 45.7% |
| Cc1nn(-c2ccc(F)cc2)c2ncnc(Oc3ccc(NC(=O)Nc4ccc(Cl)c(C(F)(F)F)c4)cc3)c12 | 111% |

Each compound was assayed on HT29 colon in the same assay as above. Details: 10 µM unless noted.

| Structure (SMILES) | growth |
| --- | --- |
| CC(C)(C)N1CCC1CN (stereo unspecified) | 111% |
| C=C1C(=O)O[C@H]2[C@H]1CC/C(COC(=O)c1cc3cc(OC)ccc3[nH]1)=C\CC[C@@]1(C)O[C@@H]21 | -83.4% (active) |
| CC[C@]1(O)C[C@@H]2CN(CCc3c([nH]c4ccccc34)[C@@](C(=O)OC)(c3cc4c(cc3OC)N(C)[C@H]3[C@@](O)(C(N)=O)[C@H](O)[C@]5(CC)[C@@H]6C[C@@H]6CN6CC[C@]43[C@@H]65)C2)C1 | 2.2% (active) |
| Cc1nn(-c2ccc(F)cc2)c2ncnc(Nc3ccc(NC(=O)Nc4ccc(Cl)c(C(F)(F)F)c4)cc3)c12 | 37.9% |
| O=C(N/N=C/c1ccccc1O)c1ccccc1Nc1ccnc(C(F)(F)F)c1 | 41.3% |
| CC(=O)O[C@H]1[C@@H]2OC(=O)C(CSc3ccccc3)[C@@H]2C[C@H]2O[C@]2(C)CC/C=C(\C)CCC[C@@H]1C (stereo partly specified) | 19.5% |
| C#CCOc1ccc2ncnc(N3CCC(NC(=O)CCl)CC3)c2c1 | 64.9% [8.25 µM] |
| CCC(=O)c1ccc(Cl)s1 | 96.9% |
| O=C1CC[C@H](c2ccc(O)c3c2C(=O)[C@@H]2O[C@@H]2C3=O)c2cccc(O)c21 | -17.2% (active) |
| COc1ccc(S(=O)(=O)N2CC3(COC3)C2)cc1NC(=O)c1[nH]c(C)c2c1CCCCC2=O | 19.2% |
| O=C1/C(=C/c2ccc3c(c2)OCO3)SC(=S)N1CCc1ccc(O)cc1 | 113% |
| Oc1ccccc1-c1nnc(CNc2ccc(Cl)cc2)o1 | 39.7% |
| Cc1ccc(OC(=O)c2ccc(Cl)cc2)cc1 | 89.2% |
| O=C(CCCCC(=O)N/N=C\c1ccccc1O)N/N=C\c1ccccc1O | 69.1% |
| Cc1ccc(NC(=O)/C=C/c2ccccc2)c(C(N)=O)c1 | 14.1% |
| CN1CCN(CCCOc2cccc3nc(Nc4ccc(Cl)c(F)c4)ccc23)CC1 | -59.7% (active) |
| NC1=C(Cl)C(=O)c2ccc(S(N)(=O)=O)cc2C1=O | -50.3% (active) |
| O=C1c2cc3c(cc2-c2c1c1ccc(Cl)cc1c(=O)n2CCCN1CCOCC1)OCO3 | 63.3% |
| O=C1C=CC(=O)N1c1ccc2c(c1)Cc1cc(F)ccc1-2 | 95% |

| Structure (SMILES) | growth |
| --- | --- |
| FC(F)(F)c1nc2c(NCc3ccc(-c4ccccc4)cc3)cccc2[nH]1 | 84.4% |
| OC(c1cc2cc(Cl)c(Cl)cc2c2cc(C(F)(F)F)ccc12)C1CCCCN1 (stereo unspecified) | -73.6% (active) |
| Brc1ccc(-c2csc(Nc3ccccn3)n2)cc1 | 97.8% |
| O=C(Cc1ccccc1Nc1c(Cl)cccc1Cl)NN1C(=O)/C(=C/c2ccc(Br)cc2)SC1=S | 109% |
| COc1ccc(C2CC(c3ccc(Cl)cc3)=NN2/C=C2\SC(=S)N(NC(=O)Cc3ccccc3Nc3c(Cl)cccc3Cl)C2=O)cc1 (stereo unspecified) | 57.7% |
| CCOC(=O)c1csc(NC(=O)COc2cccc(/C=C3\CSc4ccccc4C3=O)c2)n1 | -34.2% (active) |
| Cn1cc(-c2nonc2-c2c[nH]c3ccccc23)c2cccnc21 | 12.4% |
| COc1cc(/C=C/c2cc(/C=C/c3ccc(O)c(OC)c3)n(-c3c(C)cccc3C)c(=O)n2)ccc1O | -37.8% (active) |
| COc1cccc(C2=NN3C(C2)c2cc(Br)cc(OC)c2OC32CCN(Cc3ccccc3)CC2)c1 (stereo unspecified) | 108% |
| CC(C)(C)c1cc(C(C)(C)C)cc(S(=O)(=O)Nc2cc3ccccc3cc2C(=O)NCCN)c1 | -43.7% (active) |
| O=C(N(c1ccccc1)c1ccccc1)n1ccc2nc(Cl)nc(Cl)c21 | 24.6% |
| Cc1[nH]c(-c2cc(N)ccc2Cl)c2c1C(=O)CCCC2 | 12.8% |
| NC(=O)c1cc(Cl)ccc1NC(=O)/C=C/c1ccccc1 | 8.83% (active) |
| Cn1ncc2c(=O)nc3c(-c4ccccc4)n[nH]n3c21 | 103% |
| Cn1cc(C(=O)c2nc(-c3c[nH]c4ccc(Br)cc34)no2)c2cc(F)ccc21 | 102% |
| Cc1[nH]c(-c2ccc3cc[nH]c3c2)c2c1C(=O)CCCC2 | 27.4% |
| O=C1/C(=C(/c2ccccc2)N2CCOCC2)Cc2ccccc21 | 8.82% (active) |
| Cn1c(NCCc2ccc(O)c(O)c2)nc2c1c(=O)n(Cc1ccc(Cl)c(Cl)c1)c(=O)n2C | 94.4% |
| Cc1nn(-c2ccc(F)cc2)c2ncnc(Oc3ccc(NC(=O)Nc4ccc(Cl)c(C(F)(F)F)c4)cc3)c12 | 109% |
